The results in this text go back to PubChem BioAssay (Tox21).

A number with no mark means an inactive call. Results filed as inconclusive are left out. Activity calls are given as the source filed them. Unless noted, calls come from the whole dose curve.

A short description of experiment [1]: Nuclear factor erythroid 2-related factor 2/antioxidant responsive element (Nrf2/ARE) small molecule agonists: qHTS cell viability counter screen in human keratinocytes (AID 1919968; active = well fitted curve in the direction sought with a large enough effect in the repeat runs; an effect the other way counts as inactive or inconclusive; note: nearly all actives have a fitted effect of over 55% in size; note: potency is the fitted concentration of half-maximal effect). A digest of the protocol:
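Stably transfected HaCaT (KeratinoSens), 1,500/well. Test agents in DMSO were applied for 23 h, 37 C/5% CO2. CellTiter-Fluor was incubated 1 h before the fluorescence read.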
(In general: Quantitative high-throughput screening tests each substance at several concentrations.)

Experiment [2] can be described thus: Nuclear factor erythroid 2-related factor 2/antioxidant responsive element (Nrf2/ARE) small molecule agonists: luciferase reporter gene qHTS assay in human keratinocytes (AID 1919969). Note: nearly all actives have a fitted effect of over 35% in size. Note: potency is the fitted concentration of half-maximal effect. Background: In a reporter assay the amount or activity of a reporter protein is the signal.
In experiment [3] the target is Gonadotropin-releasing hormone receptor (Homo sapiens) (UniProt P30968). Put plainly: Human gonadotropin-releasing hormone receptor (GnRHR) small molecule agonists, calcium flux assay in GnRHR-HEK293 cells (AID 1920063). Note: nearly all actives have a fitted effect of over 35% in size. Note: potency is the fitted concentration of half-maximal effect. A digest of the protocol: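 Stable human GnRHR HEK293 line. 18 h plating, then calcium dye for 1 h at 37 C. Agonist-mode compound addition from DMSO stocks; fluorescence monitored 3 min.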
Sequence of Gonadotropin-releasing hormone receptor (Homo sapiens) (P30968 whole entry, looked up): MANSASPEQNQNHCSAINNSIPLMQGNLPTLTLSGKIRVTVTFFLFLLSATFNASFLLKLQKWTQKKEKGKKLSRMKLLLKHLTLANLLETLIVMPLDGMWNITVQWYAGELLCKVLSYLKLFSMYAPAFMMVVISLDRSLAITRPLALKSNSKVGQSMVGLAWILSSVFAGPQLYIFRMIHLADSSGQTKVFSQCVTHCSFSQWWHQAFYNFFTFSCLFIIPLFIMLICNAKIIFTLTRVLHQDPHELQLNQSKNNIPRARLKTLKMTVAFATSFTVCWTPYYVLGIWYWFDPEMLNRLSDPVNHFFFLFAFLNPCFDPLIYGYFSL
(Calcium assays in cells follow changes in intracellular calcium, usually with a dye or a luminescent sensor.)

The target of experiment [4] is KiSS-1 receptor (Homo sapiens) (UniProt Q969F8). Put plainly: Human kisspeptin (KISS1R) small molecule agonists, calcium flux assay in KISS1R-HEK293 cells (AID 1920064; active = well fitted curve in the direction sought with a large enough effect in the repeat runs; an effect the other way counts as inactive or inconclusive; note: potency is the fitted concentration of half-maximal effect). The method, boiled down:
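After overnight (18 h) culture at 37 C/5% CO2, human KISS1R-HEK293 cells received calcium dye for 1 h, then test compound; emission at 540 nm (excitation 480 nm) was tracked for 3 min.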

Experiment [5] is described as follows: G protein-coupled receptor (GPCR) small molecule agonists, calcium flux assay: HEK293 wild type cell line counter screen (AID 1920065). The method, boiled down:
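Following 18 h incubation at 37 C/5% CO2, plates got calcium dye for 1 h; compounds, ATP or DMSO were then pinned in and fluorescence followed kinetically (480/540 nm).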

Experiment [6] in a line: p53 small molecule agonists, cell-based qHTS assay with human liver microsomes (AID 1963577). The method, boiled down:
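p53RE-bla cells, 4,000/well, compound added after 5 h, with human liver microsomes 0.5 mg/mL and NADPH 0.5 mg/mL final; 16 h at 37 C, then LiveBLAzer 2 h RT, fluorescence.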

Experiment [7] is described as follows: p53 small molecule agonists, cell-based qHTS assay with rat liver microsomes (AID 1963578). The method, boiled down: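 p53RE-bla cells, 4,000/well, pre-incubated 5 h, then given compounds plus rat liver microsomes (0.5 mg/mL final) and NADPH (0.5 mg/mL final). Incubation 16 h at 37 C; beta-lactamase reporter read by LiveBLAzer fluorescence after 2 h at room temperature.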

Experiment [8] can be described thus: p53 small molecule agonists, cell-based qHTS assay with human liver microsomes: qHTS cell viability counter screen (AID 1963579). Note: nearly all actives have a fitted effect of over 45% in size. Note: potency is the fitted concentration of half-maximal effect. A digest of the protocol:
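p53RE-bla cells, 4,000/well, dosed 5 hours after plating, with human liver microsomes (0.5 mg/mL final) plus NADPH (0.5 mg/mL final), 16 hours at 37 C. Viability read as CellTiter-Glo luminescence after 30 min at room temperature.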

Experiment [9] can be described thus: p53 small molecule agonists, cell-based qHTS assay with rat liver microsomes: qHTS cell viability counter screen (AID 1963580). Note: nearly all actives have a fitted effect of over 45% in size. Note: potency is the fitted concentration of half-maximal effect. The method, boiled down:
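Cytotoxicity counter screen: intracellular ATP measured by CellTiter-Glo luminescence in the same wells as the beta-lactamase reporter read, on HCT-116 p53RE-bla cells exposed 16 h at 37 C to compounds with rat liver microsomes and NADPH, each 0.5 mg/mL final.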

Experiment [10] can be described thus: p53 small molecule agonists, cell-based qHTS assay: qHTS cell viability counter screen (AID 1963581). Note: nearly all actives have a fitted effect of over 45% in size. Note: potency is the fitted concentration of half-maximal effect. The method, boiled down:
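qHTS counter screen: 16 h compound exposure at 37 C of p53RE-bla HCT-116 cells (4,000 per well, seeded 5 h prior), cell viability by ATP luminescence.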

Experiment [11] addresses 5-hydroxytryptamine receptor 2A (Homo sapiens) (UniProt P28223). Put plainly: 5-hydroxytryptamine receptor 2A (HTR2A) small molecule antagonists, cell-based qHTS assay (AID 1963586). Note: nearly all actives have a fitted effect of over 45% in size. Note: potency is the fitted concentration of half-maximal effect. The method, boiled down:
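CHO cells stably expressing human HTR2A were plated for 18 h at 37 C, then loaded with calcium dye for 1 h. Compounds were preincubated 5 min at room temperature before DOI (4 nM solution) was added. Kinetic fluorescence was read for 3 min.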

Experiment [12] has the same target. Put plainly: 5-hydroxytryptamine receptor 2A (HTR2A) small molecule agonists, cell-based qHTS assay (AID 1963587). Note: nearly all actives have a fitted effect of over 30% in size. Note: potency is the fitted concentration of half-maximal effect. The method, boiled down: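 CHO cells stably expressing human HTR2A, plated 18 h, loaded with calcium dye 1 h at 37 C. Agonist mode: compounds added and intracellular calcium fluorescence recorded kinetically for 2 min at 1 sec intervals.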
The target of experiment [13] is Beta-2 adrenergic receptor (Homo sapiens) (UniProt P07550). The experiment can be described thus: Adrenergic beta2 receptor (ADRB2) small molecule antagonists, cell-based qHTS assay (AID 1963592). Note: nearly all actives have a fitted effect of over 50% in size. Note: potency is the fitted concentration of half-maximal effect. A digest of the protocol:
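Assay format: CHO-ADRB2 cells, 18-20hr seeding at 37C/5% CO2, then compound plus 1nM isoproterenol agonist mix for 0.5hr RT. Homogeneous time-resolved fluorescence cAMP detection after 1hr, expressed as 665/615 nm ratio.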

For experiment [14], the target named is D(2) dopamine receptor (Homo sapiens) (UniProt P14416). The experiment can be described thus: Dopamine D2 receptor (DRD2) small molecule agonists, cell-based qHTS assay (AID 1963594). Note: nearly all actives have a fitted effect of over 35% in size. The method, boiled down:
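HEK293 cells stably expressing human DRD2, pre-treated with PDE inhibitor Ro20-1724 (0.1 mM final) and compound 10 min at room temperature, then stimulated with NKH477 (200nM […]) for 30 min. cAMP read by HTRF (665/620 nm).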

The target is the same in experiment [15]. The experiment can be described thus: Dopamine D2 receptor (DRD2) small molecule antagonists, cell-based qHTS assay (AID 1963595; active = well fitted inhibition curve with a large enough effect in the signal ratio in the repeat runs, with a control signal flat; the % refers to the signal ratio; note: potency is the fitted concentration of half-maximal effect). The method, boiled down: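 Cells were plated and grown for 24 h at 37 °C. Ro20-1724 (0.1 mM final) went in first, then compound for 10 min. NKH477 (200 nM) with quinpirole (12 nM) followed for 30 min at RT, then HTRF detection reagents for 1 h.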

For experiment [16], the target named is Muscarinic acetylcholine receptor M1 (Homo sapiens) (UniProt P11229). The experiment can be described thus: Cholinergic receptor muscarinic 1 (CHRM1) small molecule antagonists, cell-based qHTS assay (AID 1963588). Note: nearly all actives have a fitted effect of over 40% in size. Note: potency is the fitted concentration of half-maximal effect. The method, boiled down:
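Compounds were tested at 15 concentrations in three independent runs. Dye-loaded CHRM1-CHO cells were exposed 5 min at room temperature before stimulation by acetylcholine added at 50nM. Intracellular calcium was read kinetically on FDSS for 3 min.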

Experiment [17] shares this target. The experiment can be described thus: Cholinergic receptor muscarinic 1 (CHRM1) small molecule agonists, cell-based qHTS assay (AID 1963589). Note: nearly all actives have a fitted effect of over 35% in size. Note: potency is the fitted concentration of half-maximal effect. The method, boiled down:
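Kinetic fluorescence (1 s intervals) of calcium-sensitive dye in human M1 CHO cells after compound addition; cells pre-incubated 18 h at 37 C/5% CO2 and dye-loaded 1 h.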

Experiment [18] is described as follows: cAMP Responsive Elements (CRE) small molecule agonists, cell-based qHTS assay (AID 1963590). The method, boiled down:
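Test agents in DMSO were incubated 3 h at 37 C/5% CO2 with CRE-bla HEK 293T cells seeded 18 h earlier; LiveBLAzer B/G FRET substrate was added and read after 2 h at room temperature.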

Experiment [19] can be described thus: cAMP Responsive Elements (CRE) small molecule antagonists, cell-based qHTS assay (AID 1963591; active = well fitted inhibition curve with a large enough effect in the signal ratio in the repeat runs, not every such curve was filed as active; the % refers to the signal ratio). The method, boiled down:
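Reporter line CRE-bla HEK 293T in dialyzed-FBS DMEM; cells preincubated 18 h, treated 3 h with compound plus NKH477 (0.25 uM final); LiveBLAzer FRET, 2 h RT.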

Experiment [20] is described as follows: p53 small molecule agonists, cell-based qHTS assay (AID 1963582; active = well fitted activation curve with a large enough effect in the signal ratio in the repeat runs, not every such curve was filed as active; the % refers to the signal ratio). A digest of the protocol: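 Measured: fluorescence from cleaved LiveBLAzer substrate. System: p53RE-bla cells, 16 h compound treatment at 37 C, 2 h substrate step at room temperature.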

Sequence of D(2) dopamine receptor (Homo sapiens) (P14416 whole entry, looked up): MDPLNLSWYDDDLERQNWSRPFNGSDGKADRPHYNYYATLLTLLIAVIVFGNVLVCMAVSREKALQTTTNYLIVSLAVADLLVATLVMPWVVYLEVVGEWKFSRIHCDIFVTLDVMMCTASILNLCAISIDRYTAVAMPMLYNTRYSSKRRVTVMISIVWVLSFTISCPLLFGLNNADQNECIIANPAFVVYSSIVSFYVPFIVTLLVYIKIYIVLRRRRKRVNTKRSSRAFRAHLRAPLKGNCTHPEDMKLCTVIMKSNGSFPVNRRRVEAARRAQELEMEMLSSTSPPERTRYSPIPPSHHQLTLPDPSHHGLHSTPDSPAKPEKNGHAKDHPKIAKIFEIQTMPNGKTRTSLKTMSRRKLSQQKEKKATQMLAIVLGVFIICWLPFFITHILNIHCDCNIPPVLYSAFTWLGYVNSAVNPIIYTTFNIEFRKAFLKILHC
Sequence of Beta-2 adrenergic receptor (Homo sapiens) (P07550 whole entry, looked up): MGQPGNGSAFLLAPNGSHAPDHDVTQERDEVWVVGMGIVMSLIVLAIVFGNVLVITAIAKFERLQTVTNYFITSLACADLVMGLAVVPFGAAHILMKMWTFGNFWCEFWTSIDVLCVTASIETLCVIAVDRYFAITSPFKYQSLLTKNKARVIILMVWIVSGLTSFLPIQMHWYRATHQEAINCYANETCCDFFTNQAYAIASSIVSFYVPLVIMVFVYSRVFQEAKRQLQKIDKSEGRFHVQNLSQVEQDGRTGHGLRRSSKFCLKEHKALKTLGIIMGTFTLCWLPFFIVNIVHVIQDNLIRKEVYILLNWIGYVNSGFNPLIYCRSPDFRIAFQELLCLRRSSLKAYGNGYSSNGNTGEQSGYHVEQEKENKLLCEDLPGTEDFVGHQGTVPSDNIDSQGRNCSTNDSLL
Sequence of KiSS-1 receptor (Homo sapiens) (Q969F8 whole entry, looked up): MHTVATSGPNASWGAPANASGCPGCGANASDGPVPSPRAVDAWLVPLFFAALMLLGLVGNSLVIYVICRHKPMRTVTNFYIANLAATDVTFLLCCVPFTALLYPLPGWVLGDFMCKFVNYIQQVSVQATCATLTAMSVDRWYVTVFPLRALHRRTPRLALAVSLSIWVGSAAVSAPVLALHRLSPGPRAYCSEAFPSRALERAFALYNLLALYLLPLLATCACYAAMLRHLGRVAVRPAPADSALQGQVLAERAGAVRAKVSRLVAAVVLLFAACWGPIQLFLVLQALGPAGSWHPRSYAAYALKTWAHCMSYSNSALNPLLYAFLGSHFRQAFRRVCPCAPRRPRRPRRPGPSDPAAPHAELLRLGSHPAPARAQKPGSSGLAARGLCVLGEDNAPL
Sequence of 5-hydroxytryptamine receptor 2A (Homo sapiens) (P28223 whole entry, looked up): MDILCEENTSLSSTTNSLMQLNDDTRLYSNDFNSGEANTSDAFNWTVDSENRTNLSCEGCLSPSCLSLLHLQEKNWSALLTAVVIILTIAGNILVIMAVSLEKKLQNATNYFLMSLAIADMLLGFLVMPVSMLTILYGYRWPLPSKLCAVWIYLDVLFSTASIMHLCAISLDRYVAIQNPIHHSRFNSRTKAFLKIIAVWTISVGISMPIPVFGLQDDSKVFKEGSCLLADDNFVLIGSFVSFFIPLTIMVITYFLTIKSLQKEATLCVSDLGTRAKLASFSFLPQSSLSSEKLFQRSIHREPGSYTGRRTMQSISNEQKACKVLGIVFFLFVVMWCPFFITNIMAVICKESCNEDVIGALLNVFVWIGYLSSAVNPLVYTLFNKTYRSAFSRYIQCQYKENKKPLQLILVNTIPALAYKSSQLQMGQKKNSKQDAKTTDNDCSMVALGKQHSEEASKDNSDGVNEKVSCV
Sequence of Muscarinic acetylcholine receptor M1 (Homo sapiens) (P11229 whole entry, looked up): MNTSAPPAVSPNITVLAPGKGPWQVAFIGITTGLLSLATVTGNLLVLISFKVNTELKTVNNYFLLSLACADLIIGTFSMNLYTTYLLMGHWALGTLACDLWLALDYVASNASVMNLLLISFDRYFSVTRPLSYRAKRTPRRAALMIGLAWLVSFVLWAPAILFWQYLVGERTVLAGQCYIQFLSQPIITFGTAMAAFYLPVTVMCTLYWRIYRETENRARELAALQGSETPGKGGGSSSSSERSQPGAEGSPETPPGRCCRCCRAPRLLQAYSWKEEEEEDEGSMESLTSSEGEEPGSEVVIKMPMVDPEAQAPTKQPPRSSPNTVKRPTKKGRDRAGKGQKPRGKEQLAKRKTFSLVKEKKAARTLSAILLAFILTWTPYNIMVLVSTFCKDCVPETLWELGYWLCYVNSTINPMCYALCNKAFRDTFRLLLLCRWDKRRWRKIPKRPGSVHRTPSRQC

Turning to `CCC[CH2][Sn]([CH2]CCC)([CH2]CCC)[O]C(=O)c1ccccc1`, the Potency in experiment [1] is 1.09 µM (active); in [2], 0.969 µM (active); in experiment [3], 4.9 µM (active); in [4] it was 19.5 µM (active); in experiment [8] it was 3.24 µM (active); in [9] it was 4.58 µM (active). In addition, the Potency in experiment [10] is 1.62 µM (active); in experiment [11], 1.33 µM (active); in experiment [12] it was 21.9 µM (active); in [13], 0.864 µM (active); in experiment [15] it was 4.86 µM (active). For the same molecule, the Potency entry in [5], in [6], in experiment [7] and in [14] was “inactive” in each case.
`Cc1nc2ccccc2c(=O)n1-c1ccccc1Cl`: the Potency result in experiment [1], in experiment [2], in experiment [3], in [4], in experiment [5] and in experiment [6] was “inactive” throughout. For the same molecule, the Potency result in experiment [7], in experiment [8], in [9], in experiment [10], in experiment [11] and in experiment [12] was “inactive” each time. Also, the Potency result in [16], in experiment [17], in [18], in [19], in experiment [13] and in experiment [14] was “inactive” in each case. The Potency result in [15] is “inactive”.
Regarding `CC(=O)Nc1cc([As](=O)(O)O)ccc1O`, the Potency result in experiment [1], in experiment [2], in [3], in experiment [4], in experiment [5] and in experiment [6] was “inactive” throughout. Moreover, the Potency result in [7], in [8], in experiment [9], in experiment [10], in [20] and in [12] was “inactive” each time. Moreover, the Potency result in experiment [16], in experiment [18], in experiment [19], in experiment [13] and in [15] was “inactive” throughout.
As to `C=C(Cl)Cl`, the Potency result in experiment [1], in experiment [2], in experiment [3], in experiment [4], in experiment [5] and in experiment [6] was “inactive” in each case. Further, the Potency result in experiment [7], in [8], in experiment [9], in experiment [10], in experiment [20] and in experiment [18] was “inactive” throughout. In addition, the Potency result in experiment [19], in experiment [13], in experiment [14] and in experiment [15] was “inactive” each time.
Turning to `CCCCCCCCCCCCCN1CC(C)OC(C)C1` (stereo not given), the Potency result in experiment [1], in experiment [2], in [3], in experiment [4], in experiment [5] and in [6] was “inactive” in each case. The Potency entry in experiment [7], in [8], in experiment [9], in [10], in experiment [11] and in experiment [12] was “inactive” throughout. In addition, the Potency result in experiment [17], in experiment [18], in experiment [19], in experiment [13], in [14] and in experiment [15] was “inactive” in each case.
For the molecule `CC(=O)c1ccc(-c2ccccc2)cc1`, the Potency result in [1], in [2], in experiment [3], in [4], in experiment [5] and in experiment [6] was “inactive” each time. Further, the Potency entry in [7], in experiment [8], in experiment [9], in experiment [10], in experiment [20] and in experiment [12] was “inactive” throughout. Further, the Potency entry in experiment [16], in [18], in experiment [19], in experiment [13], in experiment [14] and in experiment [15] was “inactive” throughout.
`CC[C@H](C)[C@H]1O[C@]2(C=C[C@@H]1C)C[C@@H]1C[C@@H](C/C=C(\C)[C@@H](O[C@H]3C[C@H](OC)[C@@H](O[C@H]4C[C@H](OC)[C@@H](NC)[C@H](C)O4)[C@H](C)O3)[C@@H](C)/C=C/C=C3\CO[C@@H]4[C@H](O)C(C)=C[C@@H](C(=O)O1)[C@]34O)O2`: the Potency is 9.69 µM (active) in experiment [1]; 11 µM (active) in [3]; 28.9 µM (active) in experiment [8]; 14.5 µM (active) in [9]; 10.2 µM (active) in experiment [10]; 38.9 µM (active) in experiment [12]. Further, the Potency in experiment [16] was 23.7 µM (active); in experiment [17], 38.9 µM (active); in experiment [13], 43.3 µM (active); in experiment [15] it was 13.7 µM (active). In addition, the Potency result in experiment [2], in [4], in [5], in experiment [6], in experiment [7] and in experiment [11] was “inactive” each time. In [14], the Potency result is “inactive”.
